Source: PubChem BioAssay
Shown are actives, neighbours in structure and some others; about 2.4% of the full set was active somewhere.
HSP90 refold inh: blocks HSP90-mediated luciferase refolding in reticulocyte lysate; Rabbit reticulocyte lysate, luciferase refolding luminescence, 3 h; 0.91% of 290,000 active; inhibition, % at 5.6 µM; AID 1789;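 active = inhibition above the screen-wide mean plus 3 SD, computed separately per campaign, cut at about 16% in these data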;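 note: 0% = DMSO wells and 100% = 60 µM geldanamycin wells; inhibitors lower the luminescence because luciferase stays unfolded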
STAT3 blocker: inhibitors of IL-6 induced STAT3 signaling. inhibition, % at 5.5 µM. AID 862. 0.89% of 190,000 active. U3A cells, IL-6 STAT3-luciferase reporter, luminescence; host cell line lacks STAT1;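 active = inhibition above the mean inhibition across all screened compounds plus 3 SD, cut at about 44% in these data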;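 note: 0% = DMSO only wells and 100% = 100 µM nifuroxazide control wells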
STAT1 inh: STAT1 signaling inhibition. NIH 3T3 STAT1-luciferase reporter, IFN-gamma, luminescence. inhibition, % at 5.5 µM. 0.35% of 200,000 active;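 active = inhibition above a set limit, the mean inhibition across all tested compounds plus 3 SD, cut at about 34% in these data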;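 note: 0% = IFN-gamma with DMSO and 100% = IFN-gamma with 300 µM nifuroxazide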
PPC-1+TRAIL kill: kills PPC-1 cancer cells in the presence of TRAIL | cell killing (% activity), % at 4 µM or 5 µM | PPC-1 cells + TRAIL, ATPLite viability luminescence | 0.41% of 220,000 active;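 active = cell killing above 50% in the first pass at 4 µM, then a duplicate retest at 5 µM averaging 50% or more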;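 note: plate controls were cells with TRAIL plus DMSO for no effect and medium-only wells lacking cells for full effect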
C8 TRAIL sens: sensitizes caspase-8 expressing cells to TRAIL; NB7+C8 cells + TRAIL, ATPlite viability luminescence; inhibition (viability loss, TRAIL sensitization), % at 10 µM; 1% of 360,000 active; AID 624354;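 active = compounds causing at least 50% loss of cell viability in the single-dose screen, relative to plate controls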
HSF1 inhib: HSF1 inhibition; NIH3T3-HGL HSE-luciferase, MG132-induced, luminescence 8 h; active compounds read low; activity change, negative = inhibition, % at 7.5 µM (by protocol); 0.77% of 300,000 active; AID 2098;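 active = more than half of replicate wells show activity change below -50%, luminescence cut by over half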;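 note: luciferase reports HSF-1 transcriptional activity via heat shock element; 0% = median of DMSO wells and -100% = zero luminescence signal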
Numbers without * were called inactive; . = no result shown.

SMILES	HSP90 refold inh	STAT3 blocker	STAT1 inh	PPC-1+TRAIL kill	C8 TRAIL sens	HSF1 inhib
CN(C)C(=O)NC1c2ccccc2-c2ccccc21	-1	.	.	.	-6	-4
O=C(NC1=C(Nc2ccc(Cl)cc2)C(=O)c2ccccc2C1=O)c1ccccc1	0	-19	8	21	14	9
CN(C)CCN1CCN(C2CN(Cc3cn(Cc4ccccc4C(F)(F)F)nn3)S(=O)(=O)C2)CC1 (centres undefined)	.	.	.	.	-12	.
CC(=O)[C@@]1(O)Cc2c(O)c3c(c(O)c2[C@H](O[C@H]2C[C@H](N)[C@H](O)[C@H](C)O2)C1)C(=O)c1ccccc1C3=O	.	.	.	.	82*	.
CCNC(=O)C1(C)CCCN(C(=O)C2(c3ccc(Cl)cc3)CCCC2)C1 (centres undefined)	.	.	.	.	-11	.
COc1cccc(-c2nnc3n2N=C(C(C)(C)C)CS3)c1	-2	-119	12	20	34	-63*
C/C(=N\NC(=O)c1ccc(O)cc1)c1cccc(NC(=O)c2ccccc2C)c1	-1	.	.	.	63*	7
Cc1cccc(-c2cc(C(=O)N/N=C/c3cccnc3)c3ccccc3n2)c1	.	.	.	.	11	4
CCNC(=O)/C(C#N)=C/c1c(N2CCN(Cc3ccc4c(c3)OCO4)CC2)nc2c(C)cccn2c1=O	-3	10	5	-18	11	2
OC1OC[C@@H](O)[C@H](O)[C@H]1O (some centres undefined)	.	.	.	.	.	-72*
CCS(=O)(=O)N1CCN(C(=O)c2ccc(-c3ccccc3)cc2)CC1	-1	7	-8	8	-6	-7
COC(=O)C[C@@H]1CC[C@@H](NS(=O)(=O)c2cccc(OC)c2)[C@@H](CO)O1	.	.	.	.	10	.
CCOC(=O)NC(=O)CSc1nc(C)cc(C)c1C#N	8	28	-26	37	72*	28
Cn1c(=O)[nH]c(=O)c2c1nc([N+](=O)[O-])n2Cc1ccccc1	0	.	.	31	85*	153
CC(C)Nc1ncnc2c1cnn2-c1ccccc1	4	28	-40	.	43	0
COc1ccc(C(=O)Nc2cccc(OC)c2)cc1	5	34	-21	46	53*	2
Cc1cc(C)n(-c2nc(Nc3ccccc3C(F)(F)F)nc(-n3nc(C)cc3C)n2)n1	3	-6	16	17	57*	-6
COc1ccccc1C=NN=C(NN=Cc1ccccc1OC)NN=Cc1ccccc1OC	.	.	.	.	69*	.
c1cc(-c2ccsc2)n2cnnc2c1	.	.	.	.	0	.
Oc1ccc(F)c(CN2CCN(c3ncc(Cc4ccccc4)cn3)CC2)c1	.	.	.	.	-6	.
Cc1ccc(Cn2c(Sc3nccc(C)n3)nc3c2c(=O)[nH]c(=O)n3C)cc1	3	1	10	11	2	8
CCc1nc2ccccc2n1Cc1ccc(OC)c(OC)c1	5	-3	16	6	5	-2
O=c1[nH]c(N2CCN(c3ccccc3)CC2)nc2c1CCCC2	-1	28	26	-11	13	15
C/C(=N\Nc1cccc2cccnc12)c1ccccc1O	-1	-13	-20	37	40	30
C#CCOCCOCCOCCNc1nc(N2CCN(C(=O)CCCCCCCCCCNC(=O)[C@H]([C@@H](C)CC)n3cc(CCCCCN)nn3)CC2)nc(N2CCN(C(=O)CCCCCCCCCCNC(=O)[C@H]([C@@H](C)CC)n3cc(CCCCN=C(N)N)nn3)CC2)n1	.	.	.	.	51*	.
SMILES	HSP90 refold inh	STAT3 blocker	STAT1 inh	PPC-1+TRAIL kill	C8 TRAIL sens	HSF1 inhib
O=C(c1cc(Br)c[nH]1)N1CCCCC1	-7	.	.	.	-10	1
CCOC(=O)c1sc2nc(-c3cccnc3)ccc2c1N	2	11	-85	42	59*	36
COc1ccccc1S(=O)(=O)N(C)C[C@H]1OCc2cnnn2CCCC(=O)N([C@H](C)CO)C[C@H]1C	.	.	.	.	15	.
CC(C)Sc1nc(SCC(=O)O)c2c3c(sc2n1)COC(C)(C)C3	8	.	.	5	5	8
Nc1nc(N)c2nc(-c3ccccc3)c(N)nc2n1	1	6	-5	22	79*	-42
COc1ccc2nc(NC(=O)c3cccc(N4C(=O)CCC4=O)c3)sc2c1	.	.	.	.	58*	.
CCc1cc2c(NCCC(=O)O)nc(C)nc2s1	-4	-63	-9	16	-15	-60*
COC(=O)C(Cc1ccccc1)NC(=O)CNC(=O)c1sc2ccccc2c1Cl (centres undefined)	-2	.	.	.	-12	-53*
CN1c2ccccc2SC2C(c3ccccc3)=NOC21 (centres undefined)	.	.	.	.	-1	.
